# This is part of a sample that, as a whole, favours compounds with a hit. Of some 83,000 tested, about 20% had one in any assay.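 The endpoint reported here, percent growth, reads 100 for growth as untreated, 0 for no net growth and -100 for all cells dead.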 Values without a mark were called inactive. Activity calls are given as the source filed them. How the source made its calls: active means growth percent below 10; inactive means the rest.
# Assays:
# Test in all cases: NCI-60 one-dose screen, 48 h (100 = growth as untreated, 0 = no growth, -100 = all killed)
# Details in all cases: 10 µM unless noted
# NCI-H23 lung = test system: NCI-H23 lung
# NCI-H226 lung = test system: NCI-H226 lung
# NCI-H322M lung = test system: NCI-H322M lung
# HOP-62 NSCLC = test system: HOP-62 NSCLC
# NCI-H460 lung = test system: NCI-H460 lung
# HOP-92 NSCLC = test system: HOP-92 NSCLC
# NCI-H522 lung = test system: NCI-H522 lung
# A549/ATCC NSCLC = test system: A549/ATCC NSCLC
# 786-0 renal = test system: 786-0 renal
# DU-145 prostate = test system: DU-145 prostate
# K-562 leukemia = test system: K-562 leukemia
# MALME-3M melanoma = test system: MALME-3M melanoma
# MDA-MB-231 breast = test system: MDA-MB-231 breast
# RXF 393 renal = test system: RXF 393 renal
# SF-268 CNS = test system: SF-268 CNS
# SF-295 CNS = test system: SF-295 CNS
# SF-539 CNS = test system: SF-539 CNS
# UACC-257 melanoma = test system: UACC-257 melanoma
# COLO 205 colon = test system: COLO 205 colon
SMILES,growth (NCI-H23 lung) [%],growth (NCI-H226 lung) [%],growth (NCI-H322M lung) [%],growth (HOP-62 NSCLC) [%],growth (NCI-H460 lung),growth (HOP-92 NSCLC),growth (NCI-H522 lung),growth (A549/ATCC NSCLC) [%],growth (786-0 renal) [%],growth (DU-145 prostate) [%],growth (K-562 leukemia),growth (MALME-3M melanoma) [%],growth (MDA-MB-231 breast) [%],growth (RXF 393 renal),growth (SF-268 CNS) [%],growth (SF-295 CNS),growth (SF-539 CNS) [%],growth (UACC-257 melanoma) [%],growth (COLO 205 colon) [%]
Cc1c2c(cn1Cc1ccccc1)CCc1cn[nH]c1-2,89.2,101,106,89.1,101%,70.1%,97.5%,99.3,98.1,117,51.8%,105,89.3,87.6%,89.6,81.5%,92.7,107,
COc1cc(C(=O)/C=C/c2c(-c3ccc(F)cc3)nc3ncccn23)cc(OC)c1OC,39.3,63.4,69.9,68.1,21.6%,23.6%,-0.92% (active),61.1,70.7,31.8,17.9%,50.7,64.4,13.6%,51,56.4%,28.5,47,
COc1ccc(-n2nnc(C(=O)NCCc3c[nH]c4ccc(F)cc34)c2C)cc1,98.5,97.9,101,86.5,100%,87.6%,76.1%,82,99.6,107,,106,97.8,105%,97.3,102%,103,87.7,111
C[N+](C)(C)CCOC(OCC[N+](C)(C)C)(c1ccccc1)c1ccccc1,99.8,107,129,106,106%,91%,93%,100,114,,99%,126,108,122%,,117%,96.6,103,116
CCc1cc(Cc2cc(CC)cc(C(C)(C)C)c2O)c(O)c(C(C)(C)C)c1,17.5,48.6,50,34.7,4.34% (active),-22.6% (active),22.2%,23.8,23.6,43.1,8.51% (active),19.5,13.8,5.58% (active),37.6,-2.11% (active),39.6,46.7,
Cc1ccc(-n2nnc(C3=NCCc4c3[nH]c3ccc(Cl)cc43)c2C)cc1,80.6,76.2,85,72.2,72.5%,76.4%,30.9%,41.3,78.2,87.3,,98.3,80.4,102%,80.6,70.6%,92.9,57.9,101
Nc1ccc2c(S(=O)(=O)O)ccc(S(=O)(=O)O)c2c1,100,101,121,92.3,101%,89.1%,85%,92.6,97.8,115,90.6%,109,111,114%,102,105%,88.5,95.3,
O=c1[nH]c(NCc2nnnn2-c2ccc(Br)cc2)nc2sc3c(c12)CCCC3,97.6,94.3,91.1,94.1,100%,94.5%,72.2%,77.4,88,106,,112,92.4,103%,98.7,92.1%,95.9,96,97.9

# From PubChem BioAssay (NCI)
